Laboratory results published in PubChem BioAssay AID2546 (National Center for Advancing Translational Sciences (NCATS), 2010).
Screen size: about 310,000 compounds; about 11,000 (3.5%) were called active. Not shown: some 8% with an inconclusive outcome. The list comes from a sample in which actives are over-represented; it also holds similar structures and randomly drawn compounds. Unmarked numbers belong to inactive results. The call rests on the fitted dose curve; in most records, active means well fitted inhibition curve with a large enough effect; inconclusive means small, poorly fitted or top-dose-only effect, or effect the other way; inactive means flat fitted curve, though single readings scatter.

Experiment: VP16 counterscreen qHTS for inhibitors of ROR gamma transcriptional activity;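 further: Gal4-VP16 expression switched on by copper sulfate through the metallothionein promoter; nearly all actives have a fitted effect of over 50% in size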
Conditions: Drosophila S2 Gal4-VP16 UAS-luciferase, luminescence, 20 h; series mostly up to 53.6 µM; activity, negative = inhibition: at the top concentration
On the % scale 0 is the no-effect control and ±100 the full control effect; potency means the concentration at half of the fitted maximal effect.

Compared with O=C(c1cc(COc2ccc(F)c(F)c2)on1)N1CCOCC1, COc1ccc(OCc2cc(C(=O)N3CCCC3)no2)c2ccccc12 is higher in “activity, negative = inhibition” value: -16% for the first, 12.5% for the second.

First: COc1ccc(CCN2CC(C(=O)NCCN3CCNC3=O)CCC2=O)cc1 (stereo not given)
Second: COc1ccc(N2CCC(N3CCN(C)C(CCO)C3)CC2)cc1 (stereo not given)
The “activity, negative = inhibition” value of the first is lower: -15.9% for the first, -1.4% for the second.

First: COc1ccc(CNC(=O)Cc2ccc(-c3ccccc3)cc2)cc1OC
Second: COc1ccc(CNC(=O)c2c[nH]c3c(OC)cc(OC)cc3c2=O)cc1
The “activity, negative = inhibition” value of the first is higher: 10.3% for the first, 2.18% for the second.

Compared with Cc1ccc(C(=O)NCCN2CCOCC2)cc1C, COc1cc(/C=N/NC(=O)c2ccoc2C)ccc1OCCN1CCCCC1 is lower in “activity, negative = inhibition” value: 2.14% for the first, -3.7% for the second.

First: Cc1nc(NC(=O)c2ccc3c(c2)OCCO3)ccc1Br
Second: O=C(NCc1ccc2c(c1)OCO2)c1cc(F)c(F)cc1Cl
The “activity, negative = inhibition” value of the first is higher: -6.43% for the first, -6.45% for the second.

First: COc1cc(C(C(=O)NC2CCCC2)N(Cc2ccccc2)C(=O)c2snc(C(N)=O)c2N)ccc1O (stereo not given)
Second: COc1cccc(C(C(=O)NC2CCCC2)N(C(=O)c2ccco2)c2cccc(C(C)=O)c2)c1OC (stereo not given)
The “activity, negative = inhibition” value of the first is lower: -16.6% for the first, 8.49% for the second.

Compared with COC(=O)c1ccc(CN2CCCC(C(=O)Nc3cccc(-n4cnnn4)c3)C2)cc1 (stereo not given), CCOC(=O)C1CCCN(S(=O)(=O)c2ccc(-n3cnnn3)c(C)c2)C1 (stereo not given) is higher in “activity, negative = inhibition” value: -0.887% for the first, 13.5% for the second.

Going from O=C(CCCc1ccccc1)NCc1ccccc1 to Cc1c(CNCCc2ccccc2)c(C(=O)O)c(C)n1-c1ccccc1, the “activity, negative = inhibition” value rises from -5.36% to 20.5%.

Compared with CC(=O)c1ccc(N2CCN(C(=O)CCc3ccccc3)CC2)cc1, CC(=O)c1ccc(N2CCN(C(=O)CCNC(=O)Cn3ccc4ccccc4c3=O)CC2)cc1 is lower in “activity, negative = inhibition” value: 10.4% for the first, 2.36% for the second.

First: COC(=O)c1cccc(N(CC(=O)NCC2CCCO2)C(=O)CCC(=O)Nc2cc(C)on2)c1 (stereo not given)
Second: COCCNC(=O)c1ccc(Cn2c(SCC(=O)NCC3CCCO3)nc3ccc(Br)cc3c2=O)cc1 (stereo not given)
The “activity, negative = inhibition” value of the first is higher: 3.36% for the first, -8.04% for the second.

First: CC(C)NS(=O)(=O)c1ccc(OCC(=O)NC2CCCCCC2)cc1
Second: CCOc1ccc(-c2noc(CCC(=O)NC3CCCC3)n2)cc1OC
The “activity, negative = inhibition” value of the first is lower: -4.5% for the first, 6.06% for the second.

Compared with CC(C)CC(=O)c1c[nH]c(C(=O)NCc2ccccc2)c1, Cc1cccc(NC(=O)C(C)SCc2ccccc2)c1 (stereo not given) is lower in “activity, negative = inhibition” value: -0.114% for the first, -3.55% for the second.

First: Cc1cc(C)n(CC(O)COc2ccc(C(C)(C)C)cc2)n1 (stereo not given)
Second: Cc1nn(C(C)(C)C)c(OC(=O)CC(C)C)c1S(=O)(=O)c1ccccc1
The “activity, negative = inhibition” value of the first is lower: 2.58% for the first, 5.08% for the second.

Compared with CCOc1ccc(S(=O)(=O)N2CCC(C(=O)NCc3ccccn3)CC2)cc1Cl, CC1CCN(S(=O)(=O)c2ccc3c(ccn3CC(=O)O)c2)CC1 is lower in “activity, negative = inhibition” value: 2.16% for the first, 0.253% for the second.

Going from O=C(NCCCn1ccnc1)Nc1ccc(Cl)cc1Cl to O=C(Nc1ccccc1C(=O)NCCCn1ccnc1)c1ccc(Cl)cc1Cl, the “activity, negative = inhibition” value falls from -7.92% to -8.8%.

Going from CSCCC(NS(=O)(=O)c1ccccc1F)C(=O)N1CC=C(c2ccccc2)CC1 (stereo not given) to Cc1nnc(NC(=O)C(c2ccccc2)c2ccccc2)s1, the “activity, negative = inhibition” value rises from -0.385% to 7.09%.

Compared with O=C(Nc1ccc(Cl)c(Cl)c1)c1ccccc1NC(=O)C1CC=CCC1C(=O)O (stereo not given), O=C(CC(=O)Nc1ccc(Cl)c(Cl)c1)N/N=C/c1ccc(O)cc1 is lower in “activity, negative = inhibition” value: 2.06% for the first, -6.4% for the second.

Going from Cc1cccc(OCc2ccc(C(=O)Nc3ccc(F)cc3)cc2)c1 to Cn1c(CNC(=O)c2ccccc2F)nnc1SCc1ccc(F)cc1, the “activity, negative = inhibition” value falls from -0.168% to -1.58%.

Compared with CCSc1ncc(Cl)c(C(=O)Nc2cc(C)ccc2C)n1, CSc1ncc(Cl)c(C(=O)Nc2cc(C)ccc2C)n1 is higher in “activity, negative = inhibition” value: 0.583% for the first, 2.76% for the second.

Compared with Cc1nnc(NC(=O)Nc2ccc(Cl)c(Cl)c2)s1, Cc1ccc(S(=O)(=O)CC(=O)Nc2nnc(C)s2)cc1 is lower in “activity, negative = inhibition” value: 1.23% for the first, 0.532% for the second.

First: O=S(=O)(c1ccc(Cl)cc1)c1nc(-c2ccco2)oc1N1CCCCC1
Second: Cc1[nH]n(-c2ccccc2)c(=O)c1N=Nc1ccccc1C(=O)N1CCCCC1
The “activity, negative = inhibition” value of the first is lower: -7.28% for the first, 3.52% for the second.

Compared with CCn1c(C)c(C)c2cc(C(=O)N3CCN(c4cccc(C)c4C)CC3)ccc21, CCCCNC(=O)c1cn(CC)c2cc(N3CCN(C(=O)c4ccco4)CC3)c(F)cc2c1=O is higher in “activity, negative = inhibition” value: 1.57% for the first, 2.5% for the second.

Compared with CCOC(=O)c1ccc(N2C(=O)CC(N(C)Cc3ccccc3)C2=O)cc1 (stereo not given), CCOc1ccc(N2C(=O)CC(N(O)c3ccccc3)C2=O)cc1 (stereo not given) is higher in “activity, negative = inhibition” value: -0.343% for the first, 2.07% for the second.

Compared with COc1ccc(CN(C)C(=O)Cc2ccsc2)c(OC)c1OC, COc1ccc(-c2csc(NC(=O)c3ccc(N4C(=O)CCC4=O)cc3)n2)cc1OC is higher in “activity, negative = inhibition” value: -2.7% for the first, -0.532% for the second.

Going from COc1ccc(C)cc1Nc1nc(-c2c(C)[nH]c3ccccc23)cs1 to COc1ccc(-c2csc(NC3OC(=O)c4ccccc43)n2)cc1 (stereo not given), the “activity, negative = inhibition” value rises from -9.12% to 9.71%.

First: O=S(=O)(Cc1cc(Cl)nc(-c2cccnc2)n1)c1ccccc1
Second: Cc1c(Cl)cccc1NC(=S)N(Cc1ccccc1)Cc1cccnc1
The “activity, negative = inhibition” value of the first is lower: -13.2% for the first, -4.7% for the second.

Going from Cc1ccc(-c2nc3ccccc3[nH]c2=O)cc1 to Cc1ccc(C(=O)CSc2nnc(Cn3nnc4ccccc43)n2C)cc1, the “activity, negative = inhibition” value rises from -9.75% to 15.3%.

Going from OC(c1nc2ccccc2[nH]1)C(O)C(O)C(O)c1nc2ccccc2[nH]1 (stereo not given) to CC(C)(C)NC(=O)NC(=O)COC(=O)C1c2ccccc2Oc2ccccc21, the “activity, negative = inhibition” value falls from -6.56% to -9.04%.

First: O=C(CSc1ccc(-c2ccco2)nn1)Nc1cccc(F)c1
Second: CS(=O)(=O)Nc1cccc(C2=NN(C(=O)c3cccc(F)c3)C(c3cccs3)C2)c1 (stereo not given)
The “activity, negative = inhibition” value of the first is lower: -2.6% for the first, 8.13% for the second.

First: O=C(N/N=C/c1cccc([N+](=O)[O-])c1)c1ccncc1
Second: COc1cccc(/C=N/NC(=O)c2cccc([N+](=O)[O-])c2)c1OS(=O)(=O)c1ccc(C)cc1
The “activity, negative = inhibition” value of the first is lower: -2.67% for the first, -1.03% for the second.

First: Cc1nc2cc(C(F)(F)F)ccc2n1CCNc1nc(-c2cc(Cl)c(N)c(Cl)c2)cs1
Second: CCOC(=O)c1ccccc1NS(=O)(=O)c1c(C)nc2sccn2c1=O
The “activity, negative = inhibition” value of the first is higher: -0.934% for the first, -4.73% for the second.

Compared with Cc1ccc(NC(=O)C/C(N)=N/O)cc1Cl, Cc1c(Cl)cccc1NC(=O)NCc1ccc(C)n1C is higher in “activity, negative = inhibition” value: -2.54% for the first, 6.08% for the second.

Compared with CN(C)S(=O)(=O)c1cccc(NC(=S)NCc2ccc3c(c2)OCO3)c1, CC(=O)Nc1ccc(S(=O)(=O)NNC(=O)CCc2ccccc2)cc1 is higher in “activity, negative = inhibition” value: 0.712% for the first, 2.51% for the second.

Going from CCOC(=O)c1c(C)[nH]c(C)c1S(=O)(=O)NCCCc1ccco1 to CCN(CC)CCCNC(=O)c1cc2c(=O)[nH]c3ccc(C)cc3c2s1, the “activity, negative = inhibition” value rises from -3.08% to -1.31%.

Going from O=C(NCCc1ccc(Cl)cc1Cl)c1cc([N+](=O)[O-])c[nH]c1=O to Cc1occc(=O)c1OCc1c(Cl)cccc1Cl, the “activity, negative = inhibition” value falls from 2.24% to -24.2%.

Compared with Cc1cc(Cl)c2oc(C(=O)N(C)C(C)c3ccccn3)c(C)c2c1 (stereo not given), Cc1cc(C(=O)NC2CCCc3c2cnn3-c2cccc(C)c2C)c(C)o1 (stereo not given) is lower in “activity, negative = inhibition” value: 27.8% for the first, -96.4% for the second.

First: Cn1nccc1CNC(=O)c1ccnn1C
Second: Cc1ccc(-n2ncc3c2CCCC3NC(=O)c2cnccn2)cc1C (stereo not given)
The “activity, negative = inhibition” value of the first is higher: -7.45% for the first, -18.1% for the second.

Going from COc1ccc(C(=O)NC2CC(C)(C)Cc3c2cnn3-c2ccccc2C)o1 (stereo not given) to CC1(C)Cc2c(cnn2-c2cccc(F)c2)C(NC(=O)c2cc[n+]([O-])cc2)C1 (stereo not given), the “activity, negative = inhibition” value falls from 1.14% to -7.81%.

Going from CC(=O)NCC(=O)NC1CCCc2c1cnn2-c1ccccc1F (stereo not given) to O=C(CCCn1c(SCC(=O)c2ccccc2)nc2ccccc2c1=O)NCC1CCCO1 (stereo not given), the “activity, negative = inhibition” value falls from -5.41% to -6.43%.

Compared with CCn1c(SCC(=O)Nc2ccc(Br)cc2)nc2sc3c(c2c1=O)CCN(C)C3, O=C(O)c1ccc2c(=O)n3c(nc2c1)/C(=C/c1ccc(OC(F)F)cc1OC(F)F)CC3 is lower in “activity, negative = inhibition” value: 6.53% for the first, -2.9% for the second.

With O=C(Nc1nnc(C2=COCCO2)o1)c1ccc([N+](=O)[O-])s1 the Potency was 3.16 µM (active).
For Cc1ccc(C(=O)Nc2nnc(C3=COCCO3)o2)cc1C, the Potency was 0.282 µM (active).
In the case of CCN1C(=NCC(C)C)N[C@@H](CCc2ccccc2)[C@H](C(=O)NCC(C)C)[C@H]1C, the Potency is reported as “inactive”.
In the case of C=CCN1CCN(C(=O)CCCc2ccccc2)CC1, the Potency is reported as 7.94 µM (active).
For CC(=O)Oc1c2c(c3c(c1CC=C(C)C)O[C@@]14C(=CC5CC1C(C)(C)OC4(C/C=C(\C)C(=O)O)C5=O)C3=O)OC(C)(CCC=C(C)C)C=C2 (stereo not given in full), the Potency was 5.62 µM (active).
For COc1ccc(CNC(=O)c2cc(C(=O)C3CC3)c[nH]2)cc1, the Potency was 22.4 µM (active).
For Clc1ccc(C(Cn2ccnc2)OCc2ccsc2Cl)c(Cl)c1 (stereo not given), the Potency was 15.8 µM (active).
In the case of Cc1cccc(NC(=O)c2nc(S(=O)(=O)Cc3ccccc3)ncc2Cl)c1, the Potency is reported as 4.47 µM (active).
In the case of Cc1cccc(CS(=O)(=O)c2ncc(Cl)c(C(=O)Nc3ccc(F)cc3)n2)c1, the Potency is reported as 3.16 µM (active).
For Cc1ccc(CS(=O)(=O)c2ncc(Cl)c(C(=O)Nc3nnc(C)s3)n2)cc1, the Potency was 6.31 µM (active).
With CCCCCCC(=O)N(O)C1CC(=O)N(c2ccccc2)C1=O (stereo not given) the Potency was 5.01 µM (active).
With COc1ccc(-c2csc(Nc3ccc(O)cc3)n2)cc1 the Potency was 12.6 µM (active).
For COc1ccc(OC)c(Nc2nc(-c3ccc(O)c(O)c3)cs2)c1, the Potency was 8.91 µM (active).
In the case of c1ccc2[nH]c(-c3nc4ccccc4[nH]3)nc2c1, the Potency is reported as 10 µM (active).
With Cn1c(Cn2nnc3ccccc32)nnc1SCC(=O)c1ccccc1F the Potency was 7.08 µM (active).
With Cc1[nH]n(-c2ccccc2)c(=O)c1/C=N/NC(=O)c1ccoc1C the Potency was 1 µM (active).
With Cc1ccc(-n2[nH]c(C)c(/C=N/NC(=O)c3cccc([N+](=O)[O-])c3)c2=O)cc1C the Potency was 0.891 µM (active).
With O=C(CC(O)(C(F)(F)F)C(F)(F)F)Nc1ccc(Cl)c(Cl)c1 the Potency was 5.01 µM (active).
For Cc1c(Cl)cccc1NC(=S)NCc1ccc2c(c1)OCO2, the Potency was 11.2 µM (active).
With CCNC(=S)Nc1cccc(Cl)c1C the Potency was 17.8 µM (active).
With Cn1nccc1C(=O)NC1CCCc2c1cnn2-c1ccc(F)cc1F (stereo not given) the Potency was 0.891 µM (active).
For Cn1nccc1C(=O)NC1CCCc2c1cnn2-c1ccccc1F (stereo not given), the Potency was 1.41 µM (active).
With COc1ccc(C(=O)NC2CCCc3c2cnn3-c2cccc(C)c2C)c(OC)n1 (stereo not given) the Potency was 12.6 µM (active).
For CCCCn1c(SCC(=O)NCC2CCCO2)nc2ccc(N3CCOCC3)cc2c1=O (stereo not given), the Potency was 11.2 µM (active).

Work on COc1ccc(-c2csc(Nc3ccccn3)n2)cc1 yielded an activity, negative = inhibition of -8.73% [at 10 µM].
